Records with an inconclusive call do not appear. Unmarked numbers belong to inactive results. The source made the active and inactive calls. Calls come from the whole dose curve.
Test: qHTS assay to identify small molecule agonists or antagonists of the thyroid stimulating hormone receptor (TSHR) signaling pathway - wild type cell line counter screen (AID 1259384)
Details: HEK293 wild type, cAMP HTRF counter-screen, active compounds read high; series mostly up to 92.4 µM; cAMP activity change: at the top concentration
Excerpt: U.S. Tox21 Program National Center for Advancing Translational Sciences [NCATS] NIH Chemical Genomics Center [NCGC] U.S. Environmental Protection Agency [EPA] National Institutes of Environmental Health Sciences [NIEHS] National Toxicology Program [NTP] U.S. Food and Drug Administration [FDA] Tox21 Assay Overview: TSHR is the receptor for thyrotropin (thyroid stimulating hormone or TSH), a member of the glycoprotein hormone family. TSH is released by the anterior pituitary gland and is the main regulator of thyroid gland growth and development. Upon binding circulating thyrotropin, a G-protein signal cascade activates adenylyl cyclase and […] cAMP concentration is increased. cAMP is a key second messenger involved extensively in cellular signal transduction pathways associated with the majority of G-protein coupled receptors (GPCRs). The activation of these GPCRs by neurotransmitters, lipids, nucleotides, peptides and hormones results in the activation or the inhibition of plasma membrane-bound adenylate cyclase through heterotrimeric G-proteins. A cell-based TSHR-Hek293 assay can be used to identify TSHR agonists. To eliminate the false positive compounds identified from screening a cell-based TSHR-Hek293 cell line, cAMP assay in a wild type Hek293 cells was used as a counter screening.
Tox21 Assay Protocol Summary: Hek293 cells (wild type) were dispensed at 800 cells/4 uL/well in 1536-well white plates using a Multidrop dispenser. After the assay plates were incubated at a 37 C/5% CO2 incubator for 18 hrs, 23 nL of compounds dissolved in DMSO, positive controls or DMSO only was transferred to the assay plate by a pin tool, followed by 1 ul medium containing Ro20-1724. After 30 min of incubation at room temperature, 2.5 ul/well of cAMP-d2 and 2.5 ul/well of anti-cAMP-cryptate were added respectively into the assay plates using a Flying Reagent Dispenser. The plates were incubated at room temperature for 1 hr. The fluorescence intensity in the plates was measured using an Envision plate reader. Each test compound was measured at 15 concentrations and in triplicates.
% is set by controls: 0 for no effect and ±100 for the full control effect.

Row | Compound | cAMP activity change | outcome
1 | Cc1cc2c(cc1S(N)(=O)=O)S(=O)(=O)CCC2 | 3.17% [at 42.5 µM] | –
2 | CCC(C)S (stereo not given) | 0.879% [at 3.27 µM] | –
3 | Nc1cc(=O)[nH]c(N)n1 | 2.94% [at 42.5 µM] | –
4 | O=C(O)Cc1ccc(CCNS(=O)(=O)c2ccc(Cl)cc2)cc1 | 1.58% [at 42.5 µM] | –
5 | Cc1cc(O)cc2c1O[C@](C)(CCC[C@H](C)CCC[C@H](C)CCCC(C)C)CC2 | 1.13% [at 42.5 µM] | –
6 | CCCCC/C=C\CCC=O | -0.0045% | –
7 | Brc1c(NC2=NCCN2)ccc2nccnc12 | 0.678% [at 42.5 µM] | –
8 | CCO[Si](CCC1CCC2OC2C1)(OCC)OCC (stereo not given) | 0.202% | –
9 | C/C=C(\C)C#N | -3.59% | –
10 | C1OCOCO1 | 3.19% | –
11 | COc1cc(C(=O)N2CCCCCCC2)cc(OC)c1OC | 0.784% [at 42.5 µM] | –
12 | CCCCC(CC)COC(=O)c1ccccc1O (stereo not given) | 9.19% [at 42.5 µM] | –
13 | CCCN(CCC)CCc1cccc2c1CC(=O)N2 | 0.899% [at 42.5 µM] | –
14 | Cc1cccn2c(=O)c(-c3nnn[nH]3)cnc12 | -0.907% [at 18.9 µM] | –
15 | CC/C=C\CCOC(C)=O | -2.18% | –
16 | COCCc1ccc(OCC(O)CNC(C)C)cc1 (stereo not given) | – | inactive
17 | CC(C)(C)c1ccc(O)c(O)c1 | -1.74% | –
18 | CCCCCSCCCCC | 1.46% | –
19 | CCCN1CCCC[C@H]1C(=O)Nc1c(C)cccc1C | -11.5% [at 42.5 µM] | –
20 | C=CCOCC(CC)(CO)COCC=C | -0.0942% | –

Row | Compound | cAMP activity change | outcome
21 | NC(=O)c1cn(Cc2c(F)cccc2F)nn1 | 3.19% [at 42.5 µM] | –
22 | COCCCOCCCOC | 2.1% | –
23 | NC(=O)c1ccc(N)cc1 | 6.42% | –
24 | ClC(Cl)(Br)Br | 2.13% | –
25 | CC1(C)C(O)C(C)(C)C1O (stereo not given) | 0.0471% | –
26 | C[C@](N)(Cc1ccc(O)cc1)C(=O)O | 3.57% [at 8.39 µM] | –
27 | COc1nc(N)nc2c1ncn2[C@@H]1O[C@H](CO)[C@@H](O)[C@@H]1O | 1.67% [at 42.5 µM] | –
28 | O=Cc1cccc([N+](=O)[O-])c1 | 0.0919% | –
29 | CCOc1ccc(C(=O)OCCN(CC)CC)cc1 | 0.827% [at 42.5 µM] | –
30 | CCN1CCC[C@H]1CNC(=O)c1cc(S(N)(=O)=O)ccc1OC | -1.69% [at 42.5 µM] | –
31 | CCOC(=O)Nc1ccc(NCc2ccc(F)cc2)nc1N | -6.85% [at 42.5 µM] | –
32 | CC(=O)CC(C)C | 0.0111% | –
33 | Nc1ccccc1S(=O)(=O)O | -6.08% | –
34 | C[N+](C)(C)CC(O)CC(=O)[O-] (stereo not given) | -0.289% [at 42.5 µM] | –
35 | CC(C)c1cc2c(cc1S(=O)(=O)O)[C@@]1(C)CCC[C@@](C)(C(=O)O)[C@@H]1CC2 | 1.59% [at 42.5 µM] | –
36 | Cc1c(NC(C)C)c(=O)n(-c2ccccc2)n1C | 1.92% [at 42.5 µM] | –
37 | COC(=O)C1=C(C)NC(C)=C(C(=O)OC)C1c1ccccc1[N+](=O)[O-] | – | inactive
38 | CC(=O)OCC(=O)[C@@]1(O)CCC2C3CCC4=CC(=O)CC[C@]4(C)C3[C@@H](O)C[C@@]21C (stereo not given in full) | 1.56% [at 42.5 µM] | –
39 | Cc1sccc1Br | -6.66% [at 42.5 µM] | –
40 | OC[C@]1(O)OC[C@@H](O)[C@H](O)[C@@H]1O | – | inactive
